IL1B secr inh: qHTS for Inhibitors of Inflammasome Signaling: IL-1-beta AlphaLISA Primary Screen | AID 743279, 2014 | THP-1 LPS/ATP IL-1B secretion, AlphaLISA, 16 h; hits give low values | activity change, % at 57.5 µM | hit rate 4.7% among 360,000; in the data active = activity change below about -50%; inconclusive = mostly about -30% to -49%
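THP-1 cells pretreated 1 hr with compounds (up to 57.5 uM final), then stimulated with LPS (250 ng/mL final) plus ATP (1.25 mM final); secreted IL-1B measured by AlphaLISA after 16 hr, decreased signal indicating inhibition.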
DT40 TDP1 no CPT: qHTS for Inhibitors of human tyrosyl-DNA phosphodiesterase 1 (TDP1): qHTS in cells in absence of CPT; DT40 Tdp1-/- hTDP1 cells, no CPT, ATP luminescence, 48 h; Potency, µM (titrated, usually from 46.2 µM), for inactives: at the top dose activity change, negative = growth inhibition, most hits filed as inhibitors; hit rate 15% among 420,000; AID 686978, 2013; also: potency is read from the fitted curve at half-maximal effect; nearly all actives have a fitted effect of over 55% in size
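Stably hTDP1-transfected Tdp1-null chicken DT40 cells were treated with library compounds minus camptothecin and grown for at least 48 hr at 37 °C, after which cellular ATP was quantified by luminescence.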
HT1080 IDH1KD tx: qHTS for induction of synthetic lethality in tumor cells producing 2HG: qHTS for the HT-1080-IDH1KD cell line. hit rate 2% among 360,000. Potency, µM (titrated, usually from 46.1 µM), for inactives: at the top dose activity, negative = toxicity, actives largely listed as cytotoxic. HT-1080 IDH1 knockdown viability, ATP luminescence, 48 h;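 also: potency is read from the fitted curve at half-maximal effect; 0% = DMSO wells and -100% = cell-free medium wells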
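CellTiter-Glo luminescence after 48 h compound exposure at 37 degrees C of IDH1-knockdown HT-1080 cells in 5% FBS RPMI. %Activity scaled between DMSO wells and cell-free media wells, with curves fitted and assigned curve classes.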
HT1080NT lethal: qHTS for induction of synthetic lethality in tumor cells producing 2HG: qHTS for the HT-1080-NT fibrosarcoma cell line; HT-1080-NT fibrosarcoma viability, CellTiter-Glo ATP luminescence, 48 h; Potency, µM (series often up to 46.1 µM), for the others: at the highest dose activity, negative = less viability, most hits filed as cytotoxic; hit rate 1.6% among 360,000; AID 686970, 2013;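 also: NT is the 2HG producing partner of a matched IDH1 knockdown line; potency is read from the fitted curve at half-maximal effect; 0% = DMSO-treated cells and -100% = media-only wells without cells; nearly all actives have a fitted effect of over 55% in size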
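Read-out is CellTiter-Glo luminescence after 10 minutes at room temperature, following 48 hours' compound treatment of HT-1080-NT cells (750 cells/well, RPMI, 5% FBS, 37 degrees C).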
DT40 TDP1 CPT: qHTS for Inhibitors of human tyrosyl-DNA phosphodiesterase 1 (TDP1): qHTS in cells in presence of CPT | hit rate 12% among 420,000 | Potency, µM (top dose mostly 46.2 µM), for the others: at the highest dose activity change, negative = growth inhibition, usual class: inhibitors | chicken DT40 Tdp1-/-;hTDP1 cells + 20 nM CPT, ATP luminescence, 48 h; also: potency is read from the fitted curve at half-maximal effect; nearly all actives have a fitted effect of over 55% in size
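Cell growth measured by CellTiter-Glo luminescence after a minimum 48 h, 37 C compound exposure with 20 nM CPT in Tdp1-knockout DT40 cells stably expressing hTDP1, seeded 400/well; qHTS titration format.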
The depositor's hits bear a star; [ ] = dose if it differs, or a comment. In the library only some 19% were active in any assay of this set; here they are far more common. Unless noted, calls follow the shape of the dose curve; as a rule, active = well fitted curve in the direction sought with a large enough effect; inconclusive = small, poorly fitted or top-dose-only effect, or another doubt; inactive = no such curve, though single readings can be large; an effect the other way counts as inactive or inconclusive. Unless noted, % is scaled to controls: 0 for no effect and ±100 for the full control effect.

`CC(=O)Nc1ccc(NC(=O)C(C)OC(=O)c2ccc3[nH]c(C)c(C)c3c2)cc1` (stereo not drawn) gave IL1B secr inh 35, DT40 TDP1 no CPT -16%, HT1080 IDH1KD tx -3%, HT1080NT lethal -14% and DT40 TDP1 CPT 4%.
For COc1ccc(CC(=O)Nc2cc(S(=O)(=O)Nc3ccc(OC)cc3)ccc2OC)cc1 the results were IL1B secr inh 0, DT40 TDP1 no CPT 21µM*, HT1080 IDH1KD tx -3%, HT1080NT lethal -12% and DT40 TDP1 CPT 21µM*.
CC(C)NC(=S)NC(=O)c1ccc(-c2ccccc2)cc1 was read as IL1B secr inh -57*, DT40 TDP1 no CPT 16µM*, HT1080 IDH1KD tx -17%, HT1080NT lethal -2% and DT40 TDP1 CPT 23µM*.
For CCOc1ccc(-c2n[nH]c(C)c2Oc2ccccc2OC)c(O)c1 the results were IL1B secr inh -19, DT40 TDP1 no CPT inconclusive, HT1080 IDH1KD tx inconclusive, HT1080NT lethal inconclusive and DT40 TDP1 CPT inconclusive.
For Cn1nccc1C(=O)N1CCCC(N2CCN(Cc3ccc4c(c3)OCO4)CC2)C1 (stereo not drawn) the results were IL1B secr inh 18, DT40 TDP1 no CPT -13%, HT1080 IDH1KD tx -3%, HT1080NT lethal -1% and DT40 TDP1 CPT -25%.
Screening NS(=O)(=O)c1cccc(NC(=O)COC(=O)C2(c3cccc(F)c3)CCCC2)c1 returned IL1B secr inh -53*, DT40 TDP1 no CPT inconclusive, HT1080 IDH1KD tx -12%, HT1080NT lethal -11% and DT40 TDP1 CPT inconclusive.
`COc1cc(OC)c(NC(=O)N2CCc3cc(S(=O)(=O)N4CCC(C)CC4)ccc32)cc1Cl` gave DT40 TDP1 no CPT 8.2µM* and DT40 TDP1 CPT 10µM*.
Screening COc1ccccc1CCC(=O)NCCCn1ccc2ccccc21 returned IL1B secr inh 7, DT40 TDP1 no CPT inconclusive, HT1080 IDH1KD tx -16%, HT1080NT lethal -17% and DT40 TDP1 CPT 8%.
N#CCCn1c(=O)c(-c2ccc(F)cc2)nc2cnc(N3CCNCC3)nc21 was read as DT40 TDP1 no CPT 21µM* and DT40 TDP1 CPT inconclusive.
`CCCn1c(NC(=O)c2ccc([N+](=O)[O-])o2)nc2ccccc21` gave IL1B secr inh -20, DT40 TDP1 no CPT inconclusive, HT1080 IDH1KD tx inconclusive, HT1080NT lethal -20% and DT40 TDP1 CPT 21µM*.
For O=C(/C=C/c1ccc(F)cc1)NCCCN1CCN(CCCNC(=O)/C=C/c2ccc(F)cc2)CC1 the results were IL1B secr inh -26, DT40 TDP1 no CPT 26µM*, HT1080 IDH1KD tx -5%, HT1080NT lethal -6% and DT40 TDP1 CPT inconclusive.
COCCn1c(C)cc(C(=O)CSc2nnc3ccccn23)c1C was read as IL1B secr inh -8, DT40 TDP1 no CPT -2%, HT1080 IDH1KD tx -11%, HT1080NT lethal -2% and DT40 TDP1 CPT -4%.
O=C(N[C@@H]1C/C=C\C[C@H](CC(=O)N(CCO)Cc2ccccc2)C(=O)NC[C@@H](c2ccccc2)OC1=O)OCC1c2ccccc2-c2ccccc21 was read as IL1B secr inh -13, DT40 TDP1 no CPT 5.8µM*, HT1080 IDH1KD tx inconclusive, HT1080NT lethal inconclusive and DT40 TDP1 CPT 6.5µM*.
For C=CCC1[C@H](C)[C@H]2[C@@H]3CC[C@@H](C3)[C@H]2CN1S(=O)(=O)c1ccc(C)cc1 (stereo partly drawn) the results were IL1B secr inh 46, DT40 TDP1 no CPT inconclusive, HT1080 IDH1KD tx inconclusive, HT1080NT lethal -20% and DT40 TDP1 CPT 18µM*.
`Cc1ccc(C(=O)Nc2ccc3cn[nH]c3c2)cc1S(=O)(=O)N1CCCCC1` gave IL1B secr inh 23, DT40 TDP1 no CPT inconclusive, HT1080 IDH1KD tx -27%, HT1080NT lethal -18% and DT40 TDP1 CPT -6%.
For O=C1N/C(=C/c2ccc(N3CCOCC3)o2)C(=O)N1c1ccccc1 the results were IL1B secr inh -104*, DT40 TDP1 no CPT 9.2µM*, HT1080 IDH1KD tx -4%, HT1080NT lethal inconclusive and DT40 TDP1 CPT 12µM*.
For CC(=O)N1SC(N)=NC1c1ccccc1 (stereo not drawn) the results were IL1B secr inh 6, DT40 TDP1 no CPT -12%, HT1080 IDH1KD tx 16%, HT1080NT lethal 14% and DT40 TDP1 CPT 4%.
Screening CCOC(=O)c1cnn(-c2ccccc2)c1-n1cccc1C(=O)C(=O)Nc1ccccc1C(F)(F)F returned IL1B secr inh 0, DT40 TDP1 no CPT 21µM*, HT1080 IDH1KD tx -9%, HT1080NT lethal -13% and DT40 TDP1 CPT inconclusive.
Cc1ccnc(SCC(=O)n2c3c(c4ccccc42)CC(C)CC3)n1 (stereo not drawn) was read as IL1B secr inh -2, DT40 TDP1 no CPT -28%, HT1080 IDH1KD tx 16%, HT1080NT lethal 3% and DT40 TDP1 CPT -1%.
Screening CC(C)CCc1noc(CN2CCN(c3ccc(Cl)cn3)CC2)n1 returned IL1B secr inh 7, DT40 TDP1 no CPT 1%, HT1080 IDH1KD tx 9%, HT1080NT lethal 1% and DT40 TDP1 CPT -14%.
CCCc1cc(N2CCN(c3cc(Cl)ccc3C)CC2)n2cnnc2n1 was read as DT40 TDP1 no CPT 5.2µM* and DT40 TDP1 CPT 13µM*.
CN(C)c1ccc(CNC(=O)c2cccn2-c2nnc(N3CCCCC3)s2)cc1 was read as DT40 TDP1 no CPT 16µM* and DT40 TDP1 CPT 18µM*.
Screening CC(C)NC(=O)N1CCC2(CC1)CCN(C(=O)c1cccc(F)c1)CC2 returned DT40 TDP1 no CPT -6% and DT40 TDP1 CPT 2%.
Screening C=CCn1c2ccccc2c2nnc(SCCCn3c(=O)[nH]c4ccccc43)nc21 returned IL1B secr inh -79*, DT40 TDP1 no CPT 13µM*, HT1080 IDH1KD tx 16µM*, HT1080NT lethal inconclusive and DT40 TDP1 CPT inconclusive.
`O=C(Nc1ccc(Nc2ccccc2)cc1)c1ccc(Cl)cc1[N+](=O)[O-]` gave IL1B secr inh 0, DT40 TDP1 no CPT 16µM*, HT1080 IDH1KD tx -3%, HT1080NT lethal -10% and DT40 TDP1 CPT 5.8µM*.
For Cc1ccc(C23CC4CC(CC(C(=O)NC(C)C(N)=O)(C4)C2)C3)cc1 (stereo not drawn) the results were IL1B secr inh 17, DT40 TDP1 no CPT -30%, HT1080 IDH1KD tx 12%, HT1080NT lethal 6% and DT40 TDP1 CPT -19%.
`CCC1C(=O)NCCN1Cc1ccc2c(c1)CN(Cc1cccn1-c1ccc(Cl)cn1)CCO2` (stereo not drawn) gave DT40 TDP1 no CPT inconclusive and DT40 TDP1 CPT 8%[9.04 µM].
COc1ccc(N/N=C(C)/C(=N/O)C(=O)Nc2ccccc2)cc1 was read as IL1B secr inh -8, DT40 TDP1 no CPT 15µM*, HT1080 IDH1KD tx inconclusive, HT1080NT lethal inconclusive and DT40 TDP1 CPT inconclusive.

Bioassay records (PubChem BioAssay)
